Compounds with a hit are over-represented: about 0.93% of the library has one in this group of screens.
AGP1-GFP MLPCN = modulators of AGP1-GFP expression in yeast TOR pathway, primary screen, cell-based, multiplex flow cytometry, S. cerevisiae, MLPCN library; 3 h; GFP as percent of DMSO wells; GFP response vs DMSO, % at 10 µM; hit rate 0.02% among 320,000; AID 2066, 2009;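 active = GFP response relative to DMSO above a set limit, near screen average plus 3 SD, cut at about 150% in these data; inconclusive = fewer than 70 cells counted for the yeast strain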;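 also: median GFP channel fluorescence of the gated AGP1 strain per well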
RPL19A-GFP yeast = RPL19A-GFP expression modulators in yeast, primary screen, cell-based, S. cerevisiae, multiplex flow cytometry, MLPCN; hit rate 0.3% among 330,000; percent response vs DMSO, % at 10 µM; AID 2025, 2009; S. cerevisiae RPL19A-GFP strain, 3 h; stronger effect = lower value;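 active = percent response vs DMSO below 50%; inconclusive = fewer than 70 events counted for the yeast strain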;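 also: median channel GFP fluorescence of the barcoded RPL19A-GFP strain; ratio of sample median GFP to plate DMSO average so 100% = DMSO; lower means less RPL19A-GFP as with rapamycin TOR inhibition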
CIT2 TOR yeast = modulators of CIT2-GFP expression in yeast, primary screen, S. cerevisiae, GFP fusion, multiplex flow cytometry, MLPCN library. hit rate 0.065% among 320,000. GFP response vs DMSO, % at 10 µM. S. cerevisiae CIT2-GFP strain, 3 h; 100 means same as DMSO wells;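 active = GFP response relative to DMSO above a set limit, near the screen mean plus 3 SD, cut at about 150% in these data; inconclusive = Fewer than 70 cells measured for a yeast strain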;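 also: ratio of well median GFP fluorescence to mean of DMSO wells on the plate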
MEP2 TOR yeast = modulators of MEP2-GFP levels in yeast, primary screen, S. cerevisiae, multiplex flow cytometry, MLPCN library; hit rate 0.51% among 330,000; GFP response vs DMSO, % at 10 µM; S. cerevisiae MEP2-GFP strain, 3 h; 100% = DMSO control level;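 active = GFP response versus DMSO above a set limit, roughly screen mean plus 3 SD, cut at about 180% in these data; inconclusive = fewer than 70 cells counted for a yeast strain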;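 also: median GFP fluorescence of the barcode-gated MEP2-GFP cells per well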
LAP4-GFP MLPCN = modulators of LAP4-GFP expression in yeast, primary screen, S. cerevisiae, multiplex flow cytometry, MLPCN library; 3 h; median GFP as percent of DMSO wells; GFP response vs DMSO, % at 10 µM; hit rate 0.34% among 320,000;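 active = GFP response vs DMSO above a set limit, about the screen mean plus 3 SD, cut at about 150% in these data; inconclusive = under 70 cell events counted for the yeast strain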
* hit, by the source's call; ? = inconclusive; · = not tested or not shown; [ ] = another dose, or the depositor's remark.

SMILES	AGP1-GFP MLPCN	RPL19A-GFP yeast	CIT2 TOR yeast	MEP2 TOR yeast	LAP4-GFP MLPCN
CCc1ccc(Nc2oc(C)cc(=O)c2C(C)=O)cc1	14.6	90.1	?	298.4*[may fluoresce violet]	71.8
COc1ccc(-c2nn(-c3ccccc3)cc2CO)cc1	99.3	103.0	106.1	105.0	106.8
CC(C)(CNc1ccc(S(=O)(=O)C(F)(F)F)cc1[N+](=O)[O-])N1CCOCC1	98.7	100.2	97.8	96.2	91.1
O=C(NC(c1ccccc1)C(Cl)Cl)c1ccccc1 (stereo unspecified)	151.0*	105.7	108.4	164.1	101.9
CSc1ccc(C2C(C(=O)c3ccco3)=C(O)C(=O)N2c2nnc(SC)s2)cc1 (stereo unspecified)	97.0	98.5	98.7	103.5	96.6
CCOc1ccc(CSc2nc(C)cc(COC)c2C#N)cc1OCC	95.3	101.5	105.3	101.5	90.7
CSc1ccccc1NC(=O)CN(C)C(=O)C1CC(=O)N(C(C)c2ccccc2)C1 (stereo unspecified)	91.0	98.6	99.2	97.8	94.9
O=C(Nc1nc2c(Br)cccc2s1)C1CC1	94.0	99.3	105.3	97.8	104.0
CCc1c(O)nc(SCc2ccccc2)n(C(C)CC)c1=O (stereo unspecified)	?	16.3*[may fluoresce violet]	?	209.6*[may fluoresce violet]	83.7
CCOC(=O)c1[nH]c2ccccc2c1N=CN(CC)CC	·	39.6*[may fluoresce violet]	?	555.9*[may fluoresce violet]	88.3
COc1ccc(CCNC(=O)CN2c3cccc4cccc(c34)S2(=O)=O)cc1OC	72.7	103.1	86.0	101.3	91.6
N#CC(C#N)=Cc1c[nH]c(=O)c(C#N)c1Nc1ccccc1	?	61.1	?	266.4*[may fluoresce violet]	103.9
COc1ccccc1NC1=C(C)C(=O)CC1	17.3	89.6	?	314.7*[may fluoresce violet]	90.2
Cc1c(C(=O)OC(C)CCN(C)C)oc2ccccc12 (stereo unspecified)	19.4	55.4	?	175.9*[may fluoresce violet]	91.0
CCN(CC)CCN(C(=O)CN1C(=O)CCC1=O)c1nc2cc3c(cc2s1)OCO3	?	50.4	?	200.2*[may fluoresce violet]	83.0
COc1ccc(C2=Nn3c(nnc3-c3ccc(OC)cc3)SC2)cc1	92.6	97.8	82.3	85.7	90.7
COc1ccc(S(=O)(=O)Nc2cc(Cl)ccc2OC)cc1	96.5	94.0	98.3	99.1	103.6
Cc1cc(NC(=O)CSc2nnnn2-c2cc(Cl)ccc2C)no1	101.5	98.6	102.1	98.3	103.9
Cc1occc1-c1nnc(SCC(=O)N2CC(=O)Nc3ccccc32)n1CC(C)C	29.5	37.4*[may fluoresce violet]	?	197.0*[may fluoresce violet]	85.7
CCN(C(=O)Cn1nnc(-c2ccccc2)n1)C1CCS(=O)(=O)C1 (stereo unspecified)	110.3	102.9	104.6	110.2	105.9
Cc1nc2ccccc2c2oc(C(=O)NC3CC3)cc12	102.4	97.7	109.6	96.8	100.3
Cc1cc(NS(=O)(=O)c2ccc(NC(=O)c3ccccc3F)cc2)no1	96.8	94.4	93.6	93.0	100.5
COc1cccc(-c2cc(C(F)(F)F)n3nc(C(=O)Nc4c(C)n(C)n(-c5ccccc5)c4=O)cc3n2)c1	109.3	105.4	95.6	99.6	98.8
COc1cccc(C2NC(=O)NC(O)(C(F)(F)F)C2C(=O)c2cccnc2)c1OC (stereo unspecified)	23.2	56.7	?	202.8*[may fluoresce violet]	103.0
Cc1ccc(-c2nn(-c3ccccc3)cc2CO)cc1	15.4	71.3	?	220.7*[may fluoresce violet]	87.7
SMILES	AGP1-GFP MLPCN	RPL19A-GFP yeast	CIT2 TOR yeast	MEP2 TOR yeast	LAP4-GFP MLPCN
CCOc1ccccc1C(=O)N(CCC(=O)OC)c1ccccn1	93.0	95.3	93.0	90.1	85.4
CC1(OC(=O)c2ccco2)C(=O)C=C2C=C(c3ccc(C#N)cc3)OC=C2C1=O (stereo unspecified)	26.1	98.5	?	100.0	102.1
C#CCSc1nncn1C(=O)/C=C/c1ccccc1	82.5	94.0	101.6	87.5	187.1*
Cc1cc(NC(=O)CSc2nnnn2-c2ccccc2F)no1	15.1	63.0	?	255.5*[may fluoresce violet]	89.5
C[C@H](CO)N1C[C@H](C)[C@@H](CN(C)C(=O)Nc2ccc3c(c2)OCO3)Oc2c(NC(=O)Nc3ccc(C(F)(F)F)cc3)cccc2C1=O	102.0	101.6	96.6	95.2	102.9
Nc1nc(NCc2ccccc2)nc(NCc2ccccc2)c1[N+](=O)[O-]	95.7	98.5	96.4	103.5	101.0
COc1ccc([C@@H]2CC=C(C(=O)O)CN2S(=O)(=O)c2ccc(Cl)cc2)cc1	85.4	95.7	110.3	83.1	131.5
COC(=O)c1ccc(/C=N/OCC(=O)NCCc2ccc(OC)c(OC)c2)cc1	98.2	83.8	115.3	305.9*	142.0
Nc1ccc(Sc2ccc([N+](=O)[O-])cc2)cc1	92.3	110.2	85.6	86.1	106.2
O=C(Nc1c2c(nn1-c1ccc([N+](=O)[O-])cc1)CS(=O)(=O)C2)C1CC1	17.4	40.1*[may fluoresce violet]	?	126.7	83.3
CC(C(=O)NCCc1ccc(F)cc1)N1CCN(Cc2ccccc2)CC1 (stereo unspecified)	106.8	102.9	118.7	213.1*	139.1
CC(C)n1cnc2cc(NCc3nc4ccccc4n3C)ccc21	?	39.5*[may fluoresce violet]	?	144.9	55.2
C=CCn1c(C)cc(C(=O)COC(=O)c2cncc(Br)c2)c1C	110.3	111.5	105.8	113.8	121.8
O=C(NCc1ccc(F)cc1)C1CCCN(C(=O)Nc2ccc(F)cc2)C1 (stereo unspecified)	106.8	101.4	102.1	104.6	103.4
COc1ccc(N2C(=O)C(Cl)=C(Nc3ccc(OC)cc3OC)C2=O)cc1	89.0	94.7	79.1	90.6	83.8
COc1ccc(C(=O)NC(=S)Nc2ccc(CN3CCOCC3)cc2)cc1	142.4	86.8	107.5	150.2	151.0*
COc1ccc(CNc2nc(NC(C)=O)nn2-c2ccccc2)cc1	106.1	107.8	107.8	104.4	98.9
Cc1ccc(S(=O)(=O)c2nc(S(=O)(=O)c3ccccc3)sc2N2CCN(C)CC2)cc1	107.4	109.7	126.2	110.6	98.5
O=C(CNC(=O)c1ccc(Br)o1)NNC(=O)c1ccc(Br)cc1	89.5	93.0	88.3	97.4	89.5
COc1ccc(NC2=C(Cl)C(=O)N(c3ccccc3)C2=O)c(OC)c1	93.8	96.4	97.0	103.4	87.8
CC(C)c1nnc(NC(=O)c2cccc(NC(=O)C(F)(F)F)c2)s1	104.6	97.1	100.7	90.1	99.3
O=C(N/N=C/c1ccccn1)c1sc2ccccc2c1Cl	99.8	94.7	94.3	104.8	229.2*
O=c1c(C(c2ccc(F)cc2)c2c(O)nc3n(c2=O)CCS3)c(O)nc2n1CCS2	113.2	93.2	110.1	89.0	98.1

Bioassay records from PubChem.
